# Screening results from PubChem BioAssay.
# Compounds with a hit are over-represented: about 2.5% of the library has one in this group of screens.
# aSyn UTR inh: MLPCN primary screen, SNCA 5' untranslated region; alpha-synuclein 5'UTR reporter, inhibitor activity; inhibition, % (tested at 7.5 µM); 300,000 compounds, 0.82% hits; AID 1813; in the data active = inhibition above about 60%;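 note: H4 neuroglioblastoma cells stably carrying SNCA 5'UTR luciferase fusion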
# ANO1 block: blocks the mouse calcium-activated chloride channel TMEM16A | Q8BHY3 | HEK293 TMEM16A/YFP iodide influx fluorescence, ionomycin | normalized B-score (activity score, 25-100; higher = stronger inhibition) at 10 µM | 310,000 compounds, 1.2% hits;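 active = ratio plate-corrected score three or more library SD toward inhibition, starting fluorescence score within five deviations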;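 note: score derived from kinetic fluorescence span divided by baseline fluorescence per well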
# Jurkat NFkB inh: inhibitors of the PMA/ionomycin-induced NF-kB reporter in Jurkat cells; PMA/ionomycin-induced NF-kB luciferase reporter, luminescence; inhibition, % at 4 µM; 330,000 compounds, 0.53% hits; in the data active = inhibition above about 50%
# ANO1 activ: activators or potentiators of mouse TMEM16A chloride channel. AID 623877. HEK293 TMEM16A/YFP-H148Q/I152L, iodide quench fluorescence; hits give low values. Q8BHY3. 340,000 compounds, 0.3% hits. B-score at 10 µM;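 active = fluorescence-ratio B-score plate-corrected deviation score at least 3 library SD below zero, with starting fluorescence score within 5 deviations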;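 note: channel opened by trigger with iodide after compound preincubation; score built on the fluorescence ratio of max minus min over baseline; more negative score means more quench and so TMEM16A activation or potentiation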
# KLF5 inhibitor: inhibitors of KLF5 expression; 290,000 compounds, 0.23% hits; AID 1700; inhibition, % at 5 µM; DLD-1 KLF5 promoter-luciferase reporter, luminescence;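 active = inhibition above a per-plate limit of that plate's mean compound inhibition plus 3 SD, cut at about 60% in these data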;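 note: higher means less KLF5 promoter-driven luciferase light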
# 697 NFkB inh: inhibitors of the PMA/ionomycin-induced NF-kB reporter in 697 B cells | AID 435022 | 697 B-cell NF-kB luciferase reporter, 16 h | inhibition, % at 4 µM | 330,000 compounds, 0.33% hits; in the data active = inhibition above about 35%
# Numbers stand for hits; 0 = inactive; - = not tested or not shown.
SMILES,aSyn UTR inh,ANO1 block,Jurkat NFkB inh,ANO1 activ,KLF5 inhibitor,697 NFkB inh
Cc1ccc(C(=O)N2CCN(c3ccc(NC(=O)c4cc(C)cc(C)c4)cc3)CC2)cc1,0,0,0,0,0,0
Cc1nn2cnnc2c(C)c1Cc1c(F)cccc1Cl,0,0,0,0,0,0
CC1CCN(c2c(NCC3CCC(C(=O)NCc4ccc(F)cc4)CC3)c(=O)c2=O)CC1 (stereo unspecified),0,0,0,0,0,0
CC(C)Cc1ccc(C(C)C(=O)OCC(=O)c2c[nH]c3ccccc23)cc1 (stereo unspecified),0,100,0,0,0,0
Clc1ccc(CONc2ncnc3nonc23)c(Cl)c1,0,100,0,0,0,0
Cc1nnc(SCc2cc(=O)[nH]c(/N=C(\N)Nc3ccccc3)n2)s1,0,0,0,0,0,0
O=C(CC(c1ccccc1)C1CCCCC1=O)c1ccccc1 (stereo unspecified),-,-,-,0,-,-
c1ccc(CC2CCN(c3nnnn3-c3ccccc3)CC2)cc1,0,100,0,0,0,0
COc1ccc(C([O-])=Nc2ccc[n+](-c3nc4ccccc4nc3NS(=O)(=O)c3ccccc3)c2)cc1,84,0,0,-,0,0
CCOc1ccc(S(=O)(=O)Nc2ccc(F)cc2)c(C)c1C,0,25,0,0,0,0
O=C(CSc1nncs1)NNC(=O)c1ccco1,-,-,0,0,-,0
COc1ccc(-c2sc(Nc3ccccc3)n[n+]2-c2ccc(F)cc2)c(C)c1C,0,0,0,-5,0,0
Brc1ccc(C2C3=C(Nc4ncnn42)c2ccccc2OC3c2ccncc2)cc1 (stereo unspecified),71,0,0,0,0,0
Cc1[nH]c2ccccc2c1C(=O)C(=O)N1CCN(c2cccc(Cl)c2)CC1,0,0,0,-53,0,0
Cc1ccc(S(=O)(=O)N2CCC(=O)N(C(COCc3ccc(Cl)cc3)Cc3ccccc3)CC2)cc1 (stereo unspecified),0,0,0,-25,0,0
CN(C(=O)c1ccoc1)c1ccc2ccccc2c1,0,0,0,0,0,0
Cc1ccc(S(=O)(=O)Nc2cc(C(F)(F)F)ccc2N2CCOCC2)c(C)c1,0,0,0,-14,0,0
Nc1ccc(-c2nc3ccccc3s2)cn1,0,0,0,0,0,0
O=C(COc1ccc(/C=N/NC(=O)c2cc3ccccc3o2)cc1Br)Nc1ccccc1,116,0,0,0,0,0
Cc1ccc(CNCc2cc(Cl)ccc2O)cc1,-,0,0,0,-,0
COc1ccc(N=Cc2c(O)c3ccccc3n2C(C)=O)cc1,0,0,0,0,0,0
COc1ccc(CNC(=O)[C@H](Cc2ccccc2)NC(=O)C2CCNCC2)cc1,0,0,0,0,0,0
COc1ccc(CC(=O)OCC(=O)N2CCc3ccccc32)cc1OC,-,-,0,-25.3,-,0
CCCCCCN[C@H]1CCC2C3CC=C4C[C@@H](O)CC[C@]4(C)C3CC[C@@]21C (stereo partly specified),-,-,0,0,-,0
COc1cccc(N2C(N)=NC(N)=NC2(C)C)c1,95.9,0,0,0,0,0
SMILES,aSyn UTR inh,ANO1 block,Jurkat NFkB inh,ANO1 activ,KLF5 inhibitor,697 NFkB inh
COc1ccc(C(=O)Nc2cc(C)on2)cc1,0,0,0,0,0,0
c1ccc2c(c1)[nH]c1c(N3CCCC3)ncnc12,0,0,0,0,0,0
CCOC(=O)C1CCN(C(=O)c2ccc3c(c2)NC(=O)/C(=C/c2ccccc2)S3)CC1,0,0,0,-50.5,0,0
COc1cc(CCCN2CCNC[C@@H]2Cc2ccccc2)cc(OC)c1OC,0,0,0,0,-,0
CN(c1ccc(O)cc1)c1nc(-c2cccs2)cs1,0,25,0,0,0,0
COc1ccc(NC(=O)c2cc(Br)c(Br)s2)cn1,0,0,0,0,0,0
COC(=O)c1c(C)cccc1C1CN=NC12Cc1ccccc1C2=O (stereo unspecified),-,-,-,-7.37,-,-
COc1ccc(CCNC(=O)c2cc3cc(F)ccc3nc2C)cc1OC,0,0,0,0,-,0
N/C(=N/OC(=O)c1cccc([N+](=O)[O-])c1)c1cccc([N+](=O)[O-])c1,0,0,0,0,0,0
c1ccc2c(c1)oc1c(N3CCOCC3)ncnc12,0,0,0,0,0,0
O=C(Nc1cccc2c1[nH]c1ccccc12)C(F)(F)F,0,25,0,0,0,0
COc1ccc(C2CC(C(F)(F)F)n3nc(CO)c(Cl)c3N2)cc1OC (stereo unspecified),0,0,0,-14,0,0
O=C(/C=C/c1cccc([N+](=O)[O-])c1)c1ccc([N+](=O)[O-])o1,71,0,-,0,-,-
CC(C)Cn1c(CCC(N)=O)nnc1SC(C)C(=O)Nc1ccc2c(c1)OCO2 (stereo unspecified),-,-,0,0,-,0
Cc1onc(-c2c(Cl)cccc2Cl)c1C(=O)NCc1ccco1,0,0,0,0,0,0
COc1ccc(OC)c(N2CC(O)=C(c3nc4ccccc4s3)C2=N)c1,0,0,0,0,0,0
CSc1ccccc1NC(=O)CO/N=C(\C)c1cc2ccccc2o1,0,25,0,0,0,0
O=C(CN(C(=O)CCC(=O)Nc1nccs1)c1cccc(F)c1)NCc1ccccc1,0,0,0,0,0,0
O=C(c1ccc(Br)cc1)c1cc2ccc(O)cc2oc1=O,0,25,0,0,0,0
O=[N+]([O-])c1ccc(/C=N/n2cnc3ccccc32)s1,68.5,0,0,0,0,0
O=C(/C=C/Nc1ccc(Br)cc1F)c1ccccc1,77.5,0,0,0,0,0
COc1cc(NC(=O)CC(C)S(=O)(=O)c2ccc3c(c2)NC(=O)CO3)cc(OC)c1OC (stereo unspecified),0,0,0,0,0,0
Cc1cccc(NC(=O)/C(C#N)=C/c2ccc[nH]2)c1C,0,0,0,0,0,0
COc1ccc(CC(=O)Nc2cccc(S(=O)(=O)N3CCOCC3)c2)cc1OC,-,-,0,0,-,0
CCCOc1ccc(C(=O)NNC(=S)NC(=O)CC)cc1,85.4,0,0,0,0,0
SMILES,aSyn UTR inh,ANO1 block,Jurkat NFkB inh,ANO1 activ,KLF5 inhibitor,697 NFkB inh
CN1C=C/C(=C\c2cc[n+](C)c3ccccc23)c2ccccc21,74.0,-,-,0,0,-
Oc1c(C=Nc2ccccc2Cl)[nH]c2ccccc12,0,0,0,-8.7,0,0
O=c1cc2oc3cc(O)c(O)cc3c(-c3ccccc3[N+](=O)[O-])c-2cc1O,71.2,0,0,0,0,0
Cc1onc(-c2ccccc2Cl)c1C(=O)N1CCN(c2cccc(Cl)c2)CC1,67,0,0,0,-,0
COc1ccc(N2C(N)=NC(N)=NC2(C)C)cc1,81.4,0,-,0,0,-
CCc1cc(C(=O)Nc2ccc(OC)nc2)sc1C,0,0,0,-5.06,-,0
O=C(COc1ccccc1)Nc1nnc(S(=O)(=O)Nc2ccccc2)s1,0,0,0,0,0,0
CC(C)Cc1ccc(CN2CCCC(NC(=O)c3cnc4ccccn4c3=O)C2)cc1 (stereo unspecified),0,25,0,0,0,0
COc1ccc(N2CCN(S(=O)(=O)c3cc4c(cc3C)N(C(C)=O)CCO4)CC2)cc1,0,0,0,0,0,0
